Data from PubChem BioAssay (EPA / NIEHS).
Inconclusive results are not listed. The source made the active and inactive calls. Rule for the calls: active = hit-call score of the fitted dose curve at least 0.9, where 1 is the maximum; inconclusive = response in the unintended direction; inactive = score below 0.9.

Assay: ACEA_ER_80hr: ACEA Biosciences xCELLigence Real-Time Cell Analysis on Estrogen Receptor Agonism for Proliferation (AID 2282667)
Details: T47D proliferation, impedance (xCELLigence), 80 h
Procedure, shortened: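 T47D human breast cells were seeded on electrode plates, monitored overnight, then exposed continuously to compounds in eight-point 1:4 dilutions from 100 uM (max 0.5% DMSO). Impedance-based growth was read at 80 h, fitted upward relative to DMSO.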

Row | SMILES | outcome | AC50
1 | CCOC(=O)CCCCCCCCC(=O)OCC | inactive | –
2 | O=S(=O)(O)c1cc(S(=O)(=O)O)c2c(N=Nc3ccccc3)c(O)ccc2c1 | inactive | –
3 | O=S1(=O)CC=CC1 | inactive | –
4 | CCCCOCCOCCOCCO | inactive | –
5 | NC(N)=S | – | 1290 nM (active)
6 | CN(C)CCCNCCCN(C)C | inactive | –
7 | N#CCCNCCC#N | – | 274 nM (active)
8 | CC(C)C(=O)OCC=Cc1ccccc1 | inactive | –
9 | c1ccc(Cc2ccccc2)cc1 | inactive | –
10 | CC1=CCC(=C(C)C)CC1 | inactive | –
11 | [O-]/[N+](=N\O)c1ccccc1 | inactive | –
12 | CC(=O)CC(C)(C)C1CCCCC1 | inactive | –
13 | C=C(C)C(=O)OCCC[Si](OC)(OC)OC | inactive | –
14 | CC/C=C/CCCCCCCCCCOC(C)=O | inactive | –
15 | CCCCCC1CCC(=O)O1 (configuration not stated) | inactive | –
16 | CCCCCCCCCC(=O)OCC | inactive | –
17 | COC(=O)C(C)Oc1ccc(Oc2ncc(C(F)(F)F)cc2Cl)cc1 (configuration not stated) | inactive | –
18 | C=CCCCCCCCCC(=O)OCC | inactive | –
19 | CC=CC(=O)C1=C(C)C=CCC1(C)C | inactive | –

Row | SMILES | outcome | AC50
20 | C[N+](C)(C)CCO | inactive | –
21 | CNC(=C[N+](=O)[O-])NCCSCc1ccc(CN(C)C)o1 | inactive | –
22 | O=S(=O)(O)CCCN1CCOCC1 | inactive | –
23 | COc1ccccc1O | inactive | –
24 | COc1cc(OC)c2ccc(=O)oc2c1 | inactive | –
25 | CC(O)CN (configuration not stated) | inactive | –
26 | c1ccc(OCCOc2ccccc2)cc1 | inactive | –
27 | c1ccc2scnc2c1 | inactive | –
28 | O=c1cc(-c2ccc(O)cc2)oc2cc(O)cc(O)c12 | – | 1330 nM (active)
29 | O=C(O)CS | inactive | –
30 | CCC(=O)OC(C)(C)C1CC=C(C)CC1 (configuration not stated) | inactive | –
31 | CCCCC1CCCCC(=O)O1 (configuration not stated) | inactive | –
32 | O=S(=O)(O)c1cc(O)c(O)c(S(=O)(=O)O)c1 | inactive | –
33 | O=C1CCC(=O)N1 | inactive | –
34 | CCCCCCC(C)O (configuration not stated) | inactive | –
35 | CC(CO)(CO)[N+](=O)[O-] | inactive | –
36 | C1CCCNCC1 | inactive | –
37 | CCCC1CCOC(C)S1 (configuration not stated) | inactive | –
